From ChEMBL document CHEMBL1961873, “Compounds: GSK PKIS; Assays: Nanosyn kinase panel” (2012)

Columns and labels:
[1] = molecular target: Death-associated protein kinase 1 (Homo sapiens) (UniProt P53355); details: at 1 µM;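 also: each value is a mean inhibition figure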
[2] = molecular target: T1, Serine/threonine-protein kinase DCLK2 (Homo sapiens) (UniProt Q8N568); details: at 0.1 µM
T1 sequence (whole entry): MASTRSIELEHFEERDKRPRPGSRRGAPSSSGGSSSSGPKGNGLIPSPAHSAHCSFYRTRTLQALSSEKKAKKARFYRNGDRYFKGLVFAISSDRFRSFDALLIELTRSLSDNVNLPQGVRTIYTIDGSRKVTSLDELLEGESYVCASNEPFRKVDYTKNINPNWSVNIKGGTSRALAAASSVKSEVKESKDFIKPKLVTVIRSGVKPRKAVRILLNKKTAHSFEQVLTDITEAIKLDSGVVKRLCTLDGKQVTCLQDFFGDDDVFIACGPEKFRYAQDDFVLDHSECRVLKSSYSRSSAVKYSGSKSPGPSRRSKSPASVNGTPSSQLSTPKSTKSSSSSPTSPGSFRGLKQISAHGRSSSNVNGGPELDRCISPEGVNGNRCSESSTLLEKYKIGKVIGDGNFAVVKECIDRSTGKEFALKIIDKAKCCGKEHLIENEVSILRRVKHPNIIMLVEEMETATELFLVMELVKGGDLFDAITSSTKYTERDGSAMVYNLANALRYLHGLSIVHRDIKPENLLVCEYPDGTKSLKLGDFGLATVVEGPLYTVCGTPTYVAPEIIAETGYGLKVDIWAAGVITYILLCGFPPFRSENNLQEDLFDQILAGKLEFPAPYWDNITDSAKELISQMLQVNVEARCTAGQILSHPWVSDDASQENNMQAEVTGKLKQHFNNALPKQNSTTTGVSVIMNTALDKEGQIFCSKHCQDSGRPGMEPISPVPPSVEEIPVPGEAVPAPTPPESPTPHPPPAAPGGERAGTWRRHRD

[3] = molecular target: T1, Serine/threonine-protein kinase DCLK2 (Homo sapiens); details: at 1 µM
[4] = molecular target: MAP kinase-activated protein kinase 2 (Homo sapiens) (UniProt P49137); details: at 0.1 µM
Sequence of MAP kinase-activated protein kinase 2 (Homo sapiens) (P49137 whole entry, looked up): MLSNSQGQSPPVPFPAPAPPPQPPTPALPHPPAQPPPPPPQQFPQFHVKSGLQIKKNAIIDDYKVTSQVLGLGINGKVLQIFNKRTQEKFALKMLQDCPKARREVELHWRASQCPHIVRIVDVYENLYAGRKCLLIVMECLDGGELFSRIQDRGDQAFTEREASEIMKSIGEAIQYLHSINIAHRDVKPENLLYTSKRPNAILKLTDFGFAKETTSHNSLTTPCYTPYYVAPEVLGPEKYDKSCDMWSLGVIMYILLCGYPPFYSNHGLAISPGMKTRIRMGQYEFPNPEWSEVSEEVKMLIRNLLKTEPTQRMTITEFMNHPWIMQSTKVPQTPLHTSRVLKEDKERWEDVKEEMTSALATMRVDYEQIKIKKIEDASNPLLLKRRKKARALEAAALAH

[5] = molecular target: MAP kinase-activated protein kinase 2 (Homo sapiens) (UniProt P49137); details: at 1 µM
[6] = molecular target: MAP kinase-activated protein kinase 3 (Homo sapiens) (UniProt Q16644); details: at 0.1 µM
[7] = molecular target: MAP kinase-activated protein kinase 3 (Homo sapiens) (UniProt Q16644); details: at 1 µM
[8] = molecular target: Serine/threonine-protein kinase MARK1 (Homo sapiens) (UniProt Q9P0L2); details: at 0.1 µM
Sequence of Serine/threonine-protein kinase MARK1 (Homo sapiens) (Q9P0L2 whole entry, looked up): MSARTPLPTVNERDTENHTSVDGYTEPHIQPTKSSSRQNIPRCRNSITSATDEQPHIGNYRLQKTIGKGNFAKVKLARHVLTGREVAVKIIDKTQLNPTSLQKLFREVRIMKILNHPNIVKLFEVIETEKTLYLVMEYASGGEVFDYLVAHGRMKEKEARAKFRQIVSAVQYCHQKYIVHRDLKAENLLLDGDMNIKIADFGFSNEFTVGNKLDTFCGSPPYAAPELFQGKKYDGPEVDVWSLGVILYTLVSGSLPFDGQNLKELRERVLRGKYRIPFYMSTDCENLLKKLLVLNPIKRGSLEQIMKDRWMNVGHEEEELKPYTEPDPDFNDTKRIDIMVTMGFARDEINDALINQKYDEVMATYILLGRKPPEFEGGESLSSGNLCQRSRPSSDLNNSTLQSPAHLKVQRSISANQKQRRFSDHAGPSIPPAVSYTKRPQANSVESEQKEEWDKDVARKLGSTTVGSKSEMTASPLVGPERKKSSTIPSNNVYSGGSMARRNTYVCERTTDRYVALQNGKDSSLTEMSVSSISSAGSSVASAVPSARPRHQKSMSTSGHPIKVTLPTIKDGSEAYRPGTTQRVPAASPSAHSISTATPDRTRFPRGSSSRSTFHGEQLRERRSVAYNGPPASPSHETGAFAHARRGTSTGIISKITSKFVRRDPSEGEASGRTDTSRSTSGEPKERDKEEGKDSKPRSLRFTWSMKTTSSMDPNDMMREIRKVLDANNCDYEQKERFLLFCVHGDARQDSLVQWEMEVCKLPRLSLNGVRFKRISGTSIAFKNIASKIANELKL

[9] = molecular target: Serine/threonine-protein kinase MARK1 (Homo sapiens) (UniProt Q9P0L2); details: at 1 µM
[10] = molecular target: MAP/microtubule affinity-regulating kinase 3 (Homo sapiens) (UniProt P27448); details: at 0.1 µM
[11] = molecular target: MAP/microtubule affinity-regulating kinase 3 (Homo sapiens) (UniProt P27448); details: at 1 µM
[12] = molecular target: T2, MAP/microtubule affinity-regulating kinase 4 (Homo sapiens) (UniProt Q96L34); details: at 0.1 µM
T2 sequence (whole entry): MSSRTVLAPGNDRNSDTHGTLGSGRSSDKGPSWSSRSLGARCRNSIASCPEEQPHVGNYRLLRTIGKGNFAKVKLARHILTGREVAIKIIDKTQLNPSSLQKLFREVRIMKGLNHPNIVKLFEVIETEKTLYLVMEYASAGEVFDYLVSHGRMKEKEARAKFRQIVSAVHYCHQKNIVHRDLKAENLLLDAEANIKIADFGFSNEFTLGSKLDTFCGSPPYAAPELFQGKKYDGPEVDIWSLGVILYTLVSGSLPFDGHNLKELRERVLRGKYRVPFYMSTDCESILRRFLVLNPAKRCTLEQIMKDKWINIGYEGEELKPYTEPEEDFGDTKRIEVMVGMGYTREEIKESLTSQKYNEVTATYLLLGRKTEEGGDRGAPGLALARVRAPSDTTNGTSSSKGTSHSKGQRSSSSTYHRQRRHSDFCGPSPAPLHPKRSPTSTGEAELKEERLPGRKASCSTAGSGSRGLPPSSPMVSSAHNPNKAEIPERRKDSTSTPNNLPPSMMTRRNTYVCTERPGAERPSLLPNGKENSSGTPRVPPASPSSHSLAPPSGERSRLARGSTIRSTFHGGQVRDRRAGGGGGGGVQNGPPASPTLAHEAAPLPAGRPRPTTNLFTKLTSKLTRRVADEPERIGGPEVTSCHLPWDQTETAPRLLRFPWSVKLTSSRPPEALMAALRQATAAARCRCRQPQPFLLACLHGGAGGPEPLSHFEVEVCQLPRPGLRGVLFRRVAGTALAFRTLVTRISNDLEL

[13] = molecular target: T2, MAP/microtubule affinity-regulating kinase 4 (Homo sapiens); details: at 1 µM
[14] = molecular target: Maternal embryonic leucine zipper kinase (Homo sapiens) (UniProt Q14680); details: at 0.1 µM
Sequence of Maternal embryonic leucine zipper kinase (Homo sapiens) (Q14680 whole entry, looked up): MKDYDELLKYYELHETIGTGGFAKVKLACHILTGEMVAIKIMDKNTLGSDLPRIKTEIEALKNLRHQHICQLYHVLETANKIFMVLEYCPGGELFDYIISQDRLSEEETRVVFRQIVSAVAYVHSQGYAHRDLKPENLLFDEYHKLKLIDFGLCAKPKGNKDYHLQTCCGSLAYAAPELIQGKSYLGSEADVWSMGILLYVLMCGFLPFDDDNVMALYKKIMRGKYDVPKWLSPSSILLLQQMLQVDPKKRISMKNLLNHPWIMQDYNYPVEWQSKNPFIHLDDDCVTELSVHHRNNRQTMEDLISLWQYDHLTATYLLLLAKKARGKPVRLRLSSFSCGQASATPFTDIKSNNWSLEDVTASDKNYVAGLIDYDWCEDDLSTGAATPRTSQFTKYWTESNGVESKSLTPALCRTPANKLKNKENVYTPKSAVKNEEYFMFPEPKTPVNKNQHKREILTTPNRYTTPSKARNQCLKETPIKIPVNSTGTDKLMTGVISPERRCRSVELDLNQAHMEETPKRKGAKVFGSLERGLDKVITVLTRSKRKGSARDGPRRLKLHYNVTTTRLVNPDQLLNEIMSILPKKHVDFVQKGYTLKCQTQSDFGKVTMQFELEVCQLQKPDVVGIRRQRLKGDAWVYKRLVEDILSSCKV

[15] = molecular target: Maternal embryonic leucine zipper kinase (Homo sapiens) (UniProt Q14680); details: at 1 µM
[16] = molecular target: MAP kinase-interacting serine/threonine-protein kinase 1 (Homo sapiens) (UniProt Q9BUB5); details: at 0.1 µM
Sequence of MAP kinase-interacting serine/threonine-protein kinase 1 (Homo sapiens) (Q9BUB5 whole entry, looked up): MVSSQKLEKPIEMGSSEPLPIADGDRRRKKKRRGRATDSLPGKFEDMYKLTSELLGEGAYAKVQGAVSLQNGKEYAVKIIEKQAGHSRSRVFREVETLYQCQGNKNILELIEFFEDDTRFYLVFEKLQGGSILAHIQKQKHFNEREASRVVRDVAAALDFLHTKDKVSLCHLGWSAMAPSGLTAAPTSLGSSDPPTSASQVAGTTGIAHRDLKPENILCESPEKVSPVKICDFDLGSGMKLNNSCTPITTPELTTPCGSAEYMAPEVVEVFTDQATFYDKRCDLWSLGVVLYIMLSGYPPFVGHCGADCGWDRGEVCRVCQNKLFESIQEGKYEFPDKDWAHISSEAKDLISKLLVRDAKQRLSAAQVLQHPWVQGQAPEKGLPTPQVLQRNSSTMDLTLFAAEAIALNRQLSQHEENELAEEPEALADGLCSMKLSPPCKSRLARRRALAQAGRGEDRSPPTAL

[17] = molecular target: MAP kinase-interacting serine/threonine-protein kinase 1 (Homo sapiens) (UniProt Q9BUB5); details: at 1 µM
[18] = molecular target: MAP kinase-interacting serine/threonine-protein kinase 2 (Homo sapiens) (UniProt Q9HBH9); details: at 0.1 µM
Sequence of MAP kinase-interacting serine/threonine-protein kinase 2 (Homo sapiens) (Q9HBH9 whole entry, looked up): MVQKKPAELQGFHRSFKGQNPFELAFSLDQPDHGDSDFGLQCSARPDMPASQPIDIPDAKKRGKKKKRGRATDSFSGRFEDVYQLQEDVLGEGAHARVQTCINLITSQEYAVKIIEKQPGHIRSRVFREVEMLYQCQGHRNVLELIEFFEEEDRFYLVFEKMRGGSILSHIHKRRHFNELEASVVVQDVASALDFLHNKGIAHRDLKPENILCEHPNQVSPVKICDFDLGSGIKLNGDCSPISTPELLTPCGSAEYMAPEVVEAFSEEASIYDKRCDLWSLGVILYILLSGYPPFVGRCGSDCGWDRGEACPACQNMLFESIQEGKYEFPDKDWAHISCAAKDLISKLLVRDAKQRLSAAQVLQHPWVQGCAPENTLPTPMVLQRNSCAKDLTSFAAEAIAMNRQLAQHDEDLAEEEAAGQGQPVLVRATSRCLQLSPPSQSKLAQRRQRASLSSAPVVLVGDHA

[19] = molecular target: MAP kinase-interacting serine/threonine-protein kinase 2 (Homo sapiens) (UniProt Q9HBH9); details: at 1 µM
[20] = molecular target: Serine/threonine-protein kinase MARK2 (Homo sapiens) (UniProt Q7KZI7); details: at 0.1 µM;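 also: mean percent inhibition of PAR-1Balpha kinase activity, reported from the GSK PKIS screen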
Sequence of Serine/threonine-protein kinase MARK2 (Homo sapiens) (Q7KZI7 whole entry): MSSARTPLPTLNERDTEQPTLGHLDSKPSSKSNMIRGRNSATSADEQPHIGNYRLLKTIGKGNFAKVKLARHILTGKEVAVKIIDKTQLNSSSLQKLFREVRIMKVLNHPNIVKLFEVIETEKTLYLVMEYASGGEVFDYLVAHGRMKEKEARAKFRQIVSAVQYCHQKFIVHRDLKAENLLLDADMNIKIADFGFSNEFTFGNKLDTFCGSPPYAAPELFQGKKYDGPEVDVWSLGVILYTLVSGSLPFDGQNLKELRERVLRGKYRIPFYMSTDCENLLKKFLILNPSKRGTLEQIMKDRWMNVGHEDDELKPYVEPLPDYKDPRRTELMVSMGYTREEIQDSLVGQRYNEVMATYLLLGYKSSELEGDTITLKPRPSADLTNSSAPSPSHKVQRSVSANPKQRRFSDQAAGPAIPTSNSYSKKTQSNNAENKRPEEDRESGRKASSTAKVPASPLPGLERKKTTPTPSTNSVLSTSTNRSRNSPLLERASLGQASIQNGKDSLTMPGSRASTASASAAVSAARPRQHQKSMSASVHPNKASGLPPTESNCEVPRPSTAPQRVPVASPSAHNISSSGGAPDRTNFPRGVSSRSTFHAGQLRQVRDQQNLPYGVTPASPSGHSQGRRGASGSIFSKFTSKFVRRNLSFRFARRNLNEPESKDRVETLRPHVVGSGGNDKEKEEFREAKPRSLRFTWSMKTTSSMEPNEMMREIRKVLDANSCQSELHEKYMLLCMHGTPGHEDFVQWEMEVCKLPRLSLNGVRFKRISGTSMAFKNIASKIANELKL

Sequence of Death-associated protein kinase 1 (Homo sapiens) (P53355 whole entry, looked up): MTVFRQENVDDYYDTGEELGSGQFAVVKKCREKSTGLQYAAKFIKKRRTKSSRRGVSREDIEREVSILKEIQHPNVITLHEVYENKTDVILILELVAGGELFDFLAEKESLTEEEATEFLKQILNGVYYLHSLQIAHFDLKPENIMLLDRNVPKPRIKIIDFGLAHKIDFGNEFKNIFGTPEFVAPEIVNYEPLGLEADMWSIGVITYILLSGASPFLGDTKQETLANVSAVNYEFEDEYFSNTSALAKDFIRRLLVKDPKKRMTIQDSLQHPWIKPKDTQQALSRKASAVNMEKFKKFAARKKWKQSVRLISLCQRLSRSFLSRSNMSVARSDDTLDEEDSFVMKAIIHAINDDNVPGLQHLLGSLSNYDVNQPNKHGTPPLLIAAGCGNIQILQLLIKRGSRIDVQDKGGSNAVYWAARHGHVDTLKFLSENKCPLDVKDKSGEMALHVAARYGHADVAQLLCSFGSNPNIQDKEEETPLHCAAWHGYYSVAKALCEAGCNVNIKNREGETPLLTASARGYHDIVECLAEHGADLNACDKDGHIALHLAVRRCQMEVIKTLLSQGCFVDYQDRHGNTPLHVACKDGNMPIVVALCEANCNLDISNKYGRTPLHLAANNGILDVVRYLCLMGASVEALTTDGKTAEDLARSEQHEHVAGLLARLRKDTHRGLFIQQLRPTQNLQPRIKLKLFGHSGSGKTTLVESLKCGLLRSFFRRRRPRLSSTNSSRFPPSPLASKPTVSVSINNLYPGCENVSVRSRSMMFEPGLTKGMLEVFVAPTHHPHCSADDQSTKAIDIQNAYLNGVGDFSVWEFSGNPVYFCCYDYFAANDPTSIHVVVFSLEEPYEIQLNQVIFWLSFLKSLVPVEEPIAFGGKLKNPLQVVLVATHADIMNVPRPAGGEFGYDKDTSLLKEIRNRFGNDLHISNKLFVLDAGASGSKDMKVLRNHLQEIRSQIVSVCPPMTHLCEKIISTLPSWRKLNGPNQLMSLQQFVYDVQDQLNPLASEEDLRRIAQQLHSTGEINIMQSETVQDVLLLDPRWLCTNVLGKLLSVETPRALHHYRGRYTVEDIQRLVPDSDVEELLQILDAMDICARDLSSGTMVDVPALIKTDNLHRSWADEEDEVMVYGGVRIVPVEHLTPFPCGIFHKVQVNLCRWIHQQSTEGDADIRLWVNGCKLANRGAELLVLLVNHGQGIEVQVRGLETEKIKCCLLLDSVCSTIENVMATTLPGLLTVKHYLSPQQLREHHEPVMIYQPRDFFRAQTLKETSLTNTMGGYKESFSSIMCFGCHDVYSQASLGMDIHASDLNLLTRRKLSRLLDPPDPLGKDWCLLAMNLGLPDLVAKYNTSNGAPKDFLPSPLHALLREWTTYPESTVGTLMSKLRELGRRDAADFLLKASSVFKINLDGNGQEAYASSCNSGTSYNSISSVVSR

Compound | inhibition [1] [%] | inhibition [2] [%] | inhibition [3] [%] | inhibition [4] [%] | inhibition [5] [%] | inhibition [6] [%] | inhibition [7] [%] | inhibition [8] [%] | inhibition [9] [%] | inhibition [10] [%] | inhibition [11] [%] | inhibition [12] [%] | inhibition [13] [%] | inhibition [14] [%] | inhibition [15] [%] | inhibition [16] [%] | inhibition [17] [%] | inhibition [18] [%] | inhibition [19] [%] | inhibition [20] [%]
COc1cc2c(cc1Nc1nc(Nc3ccsc3C(N)=O)c3cc[nH]c3n1)N(C(=O)CN(C)C)CCC2 | 4.14 | -2.25 | 0.34 | -0.32 | -2.2 | 6.83 | 6.01 | 2.48 | 5.99 | 2.11 | 4.97 | 0.47 | 0.65 | 1.24 | 11.3 | 0.63 | 0.17 | -0.68 | 0.28 | 2.05
CCn1c(-c2nonc2N)nc2c(C#CC(C)(C)O)ncc(OCC3CCNCC3)c21 | 1.75 | -3.05 | -1.26 | 0.79 | 1.63 | 2.86 | 1.31 | 15.5 | 61.3 | 13 | 68.8 | 10.5 | 54.5 | 6.83 | 31.6 | 1.39 | 9.05 | 0.56 | 4.38 | 11.3
COc1cccc(-n2ncc3c(N/N=C/c4ccncc4)ncnc32)c1 | 4.53 | 2.42 | 1.8 | 2.5 | 1.87 | 3.62 | 4.56 | 4.99 | 9.17 | 5.75 | 7.7 | 1.15 | 5.01 | 2.47 | 6.51 | 23.2 | 70.4 | 15.2 | 59.2 | 1.24
Cc1cc(-c2ccco2)cc(C)c1/C=C/c1cncc(-c2nn[nH]n2)c1 | 0.04 | -1.22 | 0.25 | 0.52 | 0.01 | 1.42 | 1.25 | 1.07 | 1.26 | -0.4 | 1.64 | 1.35 | 1.35 | 1.3 | 0.19 | 3.16 | 29.9 | 4.58 | 35.2 | 1.91
COc1cccc(COc2cc(-n3cnc4ccccc43)sc2C(N)=O)c1 | 1.02 | -0.3 | 0.3 | -0.08 | -1.3 | 2.28 | 3.61 | 0.58 | 1.16 | 2.28 | 2.02 | 1.15 | 1 | -2.92 | -8.42 | 1.73 | 12 | -0.04 | 6.31 | -2.23
NS(=O)(=O)c1ccc(-c2ccc3c(NC(=O)C4CC4)n[nH]c3c2)cc1 | 4.32 | 0.37 | 0.39 | 1.09 | 0.96 | 2.61 | 2.69 | 1.75 | 2.18 | 2.65 | 5.56 | 0.63 | 2.61 | 0.83 | 1.42 | 4.28 | 17.9 | 0.71 | 6.29 | 0.75
Fc1ccc(-c2ncn(C3CCNCC3)c2-c2ccnc(Oc3ccccc3)n2)cc1 | -1.87 | -4.56 | -2.43 | 0.07 | -0.82 | 31.3 | 33.4 | 0.45 | 0.99 | 0.57 | -0.46 | 1.68 | 1.42 | 3.76 | 4.43 | 1.38 | 2.07 | 1.12 | 0.76 | -1.21
CCn1c(-c2nonc2N)nc2c(C#CCN)ncc(OCCCN)c21 | -3.38 | -0.93 | -0.65 | -0.73 | -0.87 | -1.07 | -0.66 | 4.42 | 11 | 6.58 | 11.4 | 3.8 | 6.19 | -1.84 | 16 | -0.19 | 7.05 | 5.13 | 10.2 | 7.01
Nc1nonc1-c1nc2cnccc2n1C1CCCCC1 | -1.97 | -0.3 | 1.52 | -1.18 | -1.08 | -2.2 | -2.76 | 2.89 | 16.5 | 4.04 | 24.2 | 2.83 | 10.8 | 10.3 | 74.6 | -0.38 | 4.63 | 0.19 | 8.42 | 3.67
NS(=O)(=O)c1ccc(N/C=C2\C(=O)Nc3ccc4ncsc4c32)cc1 | 9.33 | 0.08 | 5.55 | 2.68 | 2.48 | 7.84 | 10.4 | 13.6 | 53.8 | 8.01 | 42.9 | 11 | 46.3 | 38.6 | 89.5 | 4.69 | 24 | 0.94 | 10.5 | 6.29
COc1cc(C=NNc2ncnc3c2cnn3Cc2ccccc2)ccc1O | -3.68 | -3.6 | -3.02 | -2.2 | -2.27 | -2.35 | -1.92 | -0.6 | 1.36 | 0.53 | 4.6 | 1.11 | 3.25 | 13.2 | 47.1 | -2.04 | 0.25 | -0.35 | 1.29 | 1.79
NC(=O)c1sc(-n2cnc3cc(C(F)(F)F)ccc32)cc1OCc1ccccc1Br | 0 | -1.23 | 2.52 | 0.61 | 0.42 | 1.71 | -0.9 | 1.79 | 1.6 | 1.11 | 0.82 | 2.12 | 1.92 | 4.69 | 0.55 | 1.99 | 2.87 | 1.3 | 2.88 | -0.02
CCn1c(-c2nonc2N)nc2c(C#CC(C)(C)O)nc(O[C@@H](CN)c3ccccc3)cc21 | 2.31 | 6.73 | 18.5 | -0.97 | -1 | -3.02 | -0.47 | 77.2 | 93.1 | 83.3 | 101 | 74.5 | 90.7 | 42.2 | 90.4 | 0.51 | 6.37 | 5.3 | 33.1 | 63.9
CCn1c(-c2nonc2N)nc2c(C#CC(C)(C)O)ncc(OC[C@@H]3CCCN3)c21 | 0.89 | -1.55 | 2.93 | -0.56 | -0.71 | -0.39 | -0.82 | 13.8 | 61.1 | 14.9 | 67.9 | 11.6 | 55.2 | 1.75 | 18.4 | 1.39 | 1.82 | 0.48 | -0.07 | 12.9
